This is an account of results in PubChem BioAssay (NCATS).

Test [1] can be described thus: qHTS of pediatric cancer cell lines to identify multiple opportunities for drug repurposing: Primary screen for U-2 OS cells (AID 1347096). Note: nearly all actives have a fitted effect of over 50% in size. The procedure, abridged:
(§1)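 Cells (500-1,000/well) in growth media were settled 5 h at 37 degrees C, then given compounds for 48 h. Viability was read as CellTiter-Glo luminescence. Primary runs used MIPE at 11 points (0.78 nM-46 µM) and NPC at 8 points (0.59 nM-46 µM); follow-ups used 11 points.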
In general terms: Quantitative high-throughput screening tests each substance at several concentrations.

Test [2] in a line: qHTS of pediatric cancer cell lines to identify multiple opportunities for drug repurposing: Primary screen for NB1643 cells (AID 1347099). Note: nearly all actives have a fitted effect of over 50% in size. Note: potency is the fitted concentration of half-maximal effect. The procedure, abridged:
(§2)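 Quantitative HTS format: each compound titrated (MIPE 11 points from 0.78 nM, NPC 8 points from 0.59 nM) onto cells plated 5 hours earlier. After 48 h at 37 degrees C, CellTiter-Glo luminescence was recorded.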

Test [3] is described as follows: qHTS of pediatric cancer cell lines to identify multiple opportunities for drug repurposing: Primary screen for BT-12 cells (AID 1347101). Note: nearly all actives have a fitted effect of over 25% in size. Note: potency is the fitted concentration of half-maximal effect. The procedure, abridged:
(§3)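 Cells (500-1,000/well) rested 5 h, then received compounds for 48 h; metabolically active cells were measured by CellTiter-Glo luminescence. Final concentrations spanned up to 46 µM (MIPE, 11-point) or 0.59 nM-46 µM (NPC, 8-point) in primary screens, 11-point in follow-ups.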

A short description of test [4]: qHTS of pediatric cancer cell lines to identify multiple opportunities for drug repurposing: Primary screen for MG 63 (6-TG R) cells (AID 1347105). Note: nearly all actives have a fitted effect of over 50% in size. Note: potency is the fitted concentration of half-maximal effect. The procedure, abridged: as §2
Test [5] can be described thus: qHTS of pediatric cancer cell lines to identify multiple opportunities for drug repurposing: Primary screen for LAN-5 cells (AID 1347100). Note: potency is the fitted concentration of half-maximal effect. The procedure, abridged: as §1
Test [6] in a line: qHTS of pediatric cancer cell lines to identify multiple opportunities for drug repurposing: Primary screen for Rh18 cells (AID 1347102). Note: nearly all actives have a fitted effect of over 65% in size. Note: potency is the fitted concentration of half-maximal effect. The procedure, abridged: as §1
Test [7] is described as follows: qHTS of pediatric cancer cell lines to identify multiple opportunities for drug repurposing: Primary screen for OHS-50 cells (AID 1347103). Note: nearly all actives have a fitted effect of over 40% in size. Note: potency is the fitted concentration of half-maximal effect. The procedure, abridged: as §3
Test [8] is described as follows: qHTS of pediatric cancer cell lines to identify multiple opportunities for drug repurposing: Primary screen for RD cells (AID 1347104). Note: nearly all actives have a fitted effect of over 55% in size. Note: potency is the fitted concentration of half-maximal effect. The procedure, abridged: as §2
Test [9] is described as follows: qHTS of pediatric cancer cell lines to identify multiple opportunities for drug repurposing: Primary screen for Saos-2 cells (AID 1347097). Note: nearly all actives have a fitted effect of over 40% in size. Note: potency is the fitted concentration of half-maximal effect. The procedure, abridged: as §2
Test [10] is described as follows: qHTS of pediatric cancer cell lines to identify multiple opportunities for drug repurposing: Primary screen for SK-N-SH cells (AID 1347098). Note: nearly all actives have a fitted effect of over 65% in size. Note: potency is the fitted concentration of half-maximal effect. The procedure, abridged:
as §3

Inconclusive results are not listed. Calls of active or inactive are those of the source. Calls come from the whole dose curve; as a rule, active = well fitted curve in the direction sought with a large enough effect; inconclusive = small, poorly fitted or top-dose-only effect, or another doubt; inactive = no such curve, though single readings can be large; an effect the other way counts as inactive or inconclusive.

As for `CCOC(=O)c1ccc(N)cc1`, the Potency entry in test [1], in test [2], in [3] and in [4] was “inactive” in each case.

On to `CC1(COc2ccc(CC3SC(=O)NC3=O)cc2)CCCCC1` (centres undefined), for which the Potency entry in [1], in test [2], in test [5], in [6], in test [8] and in [4] was “inactive” each time. The Potency in [7] is 5.5 µM (active).

As to `Cc1cccc(C)c1NC(=O)CN1CCCC1`, the Potency result in test [9], in test [10], in [2], in [5], in [3] and in test [6] was “inactive” throughout. For the same molecule, the Potency result in test [7], in [8] and in test [4] was “inactive” in each case.

With `CN1CCc2cccc3c2[C@H]1Cc1ccc(O)c(O)c1-3`, the Potency entry in [1] and in test [4] was “inactive” in each case.

Regarding `C=C[C@H]1CN2CC[C@H]1C[C@@H]2[C@@H](O)c1ccnc2ccc(OC)cc12`, the Potency result in [9], in test [10], in test [2], in [5], in test [3] and in test [6] was “inactive” each time. The Potency entry in test [7], in test [8] and in [4] was “inactive” throughout.

As for `CC[C@]12CCCN3CCc4c(n(c5ccccc45)C(=O)C1)[C@@H]32`, the Potency result in test [1] and in test [2] was “inactive” throughout. Moreover, the Potency in test [7] is 27.6 µM (active).

Regarding `CC1CCc2c(N3CCC(O)CC3)c(F)cc3c(=O)c(C(=O)O)cn1c23` (centres undefined), the Potency result in [9], in test [10], in test [2], in [5], in test [6] and in [7] was “inactive” each time. Besides, the Potency result in test [8] and in test [4] was “inactive” each time.

Regarding `N/C(=N\N=C\c1ccc(Cl)cc1)N/N=C/c1ccc(Cl)cc1`, the Potency entry in [1], in test [2], in test [3] and in test [6] was “inactive” in each case.

`CC(C)[N+](C)(C)CC(O)COc1cccc2ccccc12` (centres undefined): the Potency entry in [9], in test [10], in test [2], in test [5], in [6] and in test [8] was “inactive” each time. Moreover, the Potency result in test [4] was “inactive”.

For the molecule `CCOc1ccccc1OCCN[C@H](C)Cc1ccc(OC)c(S(N)(=O)=O)c1`, the Potency entry in test [9], in test [10], in test [2], in test [5], in test [3] and in test [6] was “inactive” each time. The Potency entry in test [7], in [8] and in test [4] was “inactive” throughout.

Regarding `NCCNC(=O)c1ccc(Cl)cn1`, the Potency result in test [9], in [10], in [2], in test [3], in [6] and in test [7] was “inactive” in each case. Also, the Potency entry in [8] and in test [4] was “inactive” in each case.

On to `CC(C)(Cc1c[nH]c2ccccc12)NCC(O)COc1ccccc1C#N` (centres undefined), for which the Potency result in [1], in [2], in [5], in test [6] and in test [4] was “inactive” throughout.

Consider `C/C=C/C=N/NC(=O)c1ccncc1`, for which the Potency entry in [9], in test [10], in test [5], in test [3], in test [6] and in test [7] was “inactive” each time. Also, the Potency result in test [8] and in test [4] was “inactive” throughout.

Consider `CN(CCCN1c2ccccc2CCc2ccccc21)CC(=O)c1ccc(Cl)cc1`, for which the Potency entry in test [9], in test [10], in test [2], in test [5], in test [6] and in test [8] was “inactive” throughout. Moreover, the Potency result in test [4] was “inactive”.

As to `CCOC(=O)c1c(N)sc2c1CCN(Cc1ccccc1)C2`, the Potency result in test [1], in test [2], in test [6] and in [4] was “inactive” each time. Also, the Potency in test [3] and in test [7] was 17.4 µM (active) in each case.

For `COc1cc(C(=S)N2CCOCC2)ccc1O`, the Potency result in test [1], in [2], in test [3], in test [7], in [8] and in [4] was “inactive” in each case.

Regarding `C[N+]1(CC2COC(c3ccccc3)(C3CCCCC3)O2)CCCCC1` (centres undefined), the Potency result in test [9], in test [10], in test [2], in test [5], in test [6] and in [8] was “inactive” throughout. The Potency result in test [4] is “inactive”.

Regarding `C=C[C@@]1(C)CC(=O)[C@]2(O)[C@@]3(C)[C@@H](O)CCC(C)(C)[C@@H]3[C@H](O)[C@H](OC(C)=O)[C@@]2(C)O1`, the Potency entry in test [9], in test [10], in [2], in test [5], in test [3] and in test [6] was “inactive” throughout. In addition, the Potency result in [8] and in test [4] was “inactive” each time.

`CC(=O)O[C@H]1C[C@@H]2CC[C@@H]3[C@H](CC[C@@]4(C)[C@H]3C[C@H]([N+]3(C)CCCCC3)[C@@H]4OC(C)=O)[C@@]2(C)C[C@@H]1N1CCCCC1`: the Potency result in test [9], in test [10], in test [2], in test [5], in test [3] and in test [6] was “inactive” each time. Further, the Potency entry in test [7], in test [8] and in test [4] was “inactive” throughout.

Consider `CCN(CC)CCNc1ccc(CO)c2sc3ccccc3c(=O)c12`, for which the Potency in [10] is 17.2 µM (active); in [2] it was 16.8 µM (active); in test [5] it was 13.3 µM (active); in test [3], 13.8 µM (active); in [7], 24.6 µM (active); in [8] it was 23.7 µM (active). The Potency entry in [4] is “inactive”.

With `O=C(Nc1ncc([N+](=O)[O-])s1)c1cccs1`, the Potency is 24.4 µM (active) in test [10], 23.7 µM (active) in [2], 12.3 µM (active) in test [3] and 30.9 µM (active) in test [7].

`CCO[C@@H]1O[C@H](C(COCc2ccccc2)OCc2ccccc2)[C@H](OCc2ccccc2)[C@H]1O` (some centres undefined): the Potency is 26.6 µM (active) in test [9] and 10.6 µM (active) in test [4]. For the same molecule, the Potency result in test [2] and in test [5] was “inactive” in each case.

Turning to `CC(C)(C)NC[C@H](O)COc1cccc2c1CCCC2=O`, the Potency result in [9], in [2], in test [3], in test [6], in test [7] and in [8] was “inactive” in each case. Besides, in test [4], the Potency entry was “inactive”.

For `CCc1nn(CCCN2CCN(c3cccc(Cl)c3)CC2)c(=O)n1CCOc1ccccc1`, the Potency result in [2], in test [6], in test [8] and in test [4] was “inactive” each time. Moreover, the Potency in test [7] was 24.6 µM (active).

On to `NC(=O)n1c(O)c(C(=O)c2cccs2)c2cc(Cl)ccc21`, for which the Potency entry in [6] and in test [4] was “inactive” throughout.

As for `NC(N)=NN=C(/C=C/c1ccc([N+](=O)[O-])o1)/C=C/c1ccc([N+](=O)[O-])o1`, the Potency was 3.86 µM (active) in test [10]; 15 µM (active) in test [2]; 2.11 µM (active) in test [5]; 0.978 µM (active) in test [3]; 1.19 µM (active) in test [6]; 0.841 µM (active) in test [8].

On to `COc1ccc(C(Cl)=C(c2ccc(OC)cc2)c2ccc(OC)cc2)cc1`, for which the Potency entry in test [10], in [2], in test [6], in test [8] and in [4] was “inactive” in each case.

For `OC[C@H]1O[C@@H](Oc2ccc(O)cc2)[C@H](O)[C@@H](O)[C@@H]1O`, the Potency entry in [10], in test [2], in test [5], in test [3], in [7] and in [8] was “inactive” in each case. Further, in test [4], the Potency result was “inactive”.

Consider `C[C@H]1O[C@@H](O[C@H]2CC[C@@]3(C)[C@H](CC[C@@H]4[C@@H]3C[C@@H](O)[C@]3(C)[C@@H](C5=CC(=O)OC5)CC[C@]43O)C2)C[C@H](O)[C@@H]1O[C@H]1C[C@H](O)[C@H](O[C@H]2C[C@H](O)[C@H](O[C@@H]3O[C@H](CO)[C@@H](O)[C@H](O)[C@H]3O)[C@@H](C)O2)[C@@H](C)O1`, for which the Potency in test [10] is 0.386 µM (active); in test [2], 0.668 µM (active); in test [3], 0.309 µM (active); in test [7] it was 0.219 µM (active); in test [8] it was 0.15 µM (active); in test [4] it was 0.0841 µM (active).
